# Compound activity: PubChem, National Center for Advancing Translational Sciences (NCATS)
# IL1B secr inh – qHTS for Inhibitors of Inflammasome Signaling: IL-1-beta AlphaLISA Primary Screen | THP-1 LPS/ATP IL-1B secretion, AlphaLISA, 16 h; active compounds read low | activity change, % at 57.5 µM | actives 4.7% (n = 360,000); in the data active means activity change below about -50%; inconclusive means mostly about -30% to -49%
#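 Secreted IL-1B measured by AlphaLISA bead assay after 16 h compound exposure of THP-1 cells; compounds (final up to 57.5 uM) added 1 h before LPS (250 ng/mL) and ATP (1.25 mM) stimulation; lower signal means less secretion.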
# HT1080NT lethal – qHTS for induction of synthetic lethality in tumor cells producing 2HG: qHTS for the HT-1080-NT fibrosarcoma cell line. Potency, µM (titrated, usually from 46.1 µM), usual class: cytotoxic. HT-1080-NT fibrosarcoma viability, CellTiter-Glo ATP luminescence, 48 h. actives 1.6% (n = 360,000);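 further: NT is the 2HG producing partner of a matched IDH1 knockdown line; nearly all actives have a fitted effect of over 55% in size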
#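 HT-1080-NT; 750 cells/well; 5% FBS RPMI; 48 h compound, 37 degrees C; CellTiter-Glo luminescence; curve fitting and curve-class assignment.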
# TDP1 cell CPT – qHTS for Inhibitors of human tyrosyl-DNA phosphodiesterase 1 (TDP1): qHTS in cells in presence of CPT. chicken DT40 Tdp1-/-;hTDP1 cells + 20 nM CPT, ATP luminescence, 48 h. Potency, µM (doses to about 46.2 µM), hits mostly inhibitors. actives 12% (n = 420,000). AID 686979, 2013; further: nearly all actives have a fitted effect of over 55% in size
#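 Cell growth measured by CellTiter-Glo luminescence after a minimum 48 h, 37 C compound exposure with 20 nM CPT in Tdp1-knockout DT40 cells stably expressing hTDP1, seeded 400/well; qHTS titration format.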
# HT1080 IDH1KD tx – qHTS for induction of synthetic lethality in tumor cells producing 2HG: qHTS for the HT-1080-IDH1KD cell line | HT-1080 IDH1 knockdown viability, ATP luminescence, 48 h | Potency, µM (highest dose often 46.1 µM), most hits filed as cytotoxic | actives 2% (n = 360,000) | AID 686971, 2013
#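 In this qHTS, HT-1080 cells depleted of IDH1 are exposed for 48 h at 37 °C to compound titrations. Toxicity is scored from CellTiter-Glo luminescence, with DMSO as full viability and medium alone as none.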
# DT40 TDP1 no CPT – qHTS for Inhibitors of human tyrosyl-DNA phosphodiesterase 1 (TDP1): qHTS in cells in absence of CPT; Potency, µM (titrated, usually from 46.2 µM), usual class: inhibitors; actives 15% (n = 420,000); DT40 Tdp1-/- hTDP1 cells, no CPT, ATP luminescence, 48 h; further: nearly all actives have a fitted effect of over 55% in size
#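 Seeded 400 DT40-hTDP1 cells/well (vehicle DMSO, no 20 nM CPT); pinned compounds; ≥48 hr at 37 °C; CellTiter-Glo luminescence as viability measure.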
# Hits are given with their value; - = inactive; ? = inconclusive; . = no result given; [ ] = remark or other dose. Only some compounds are listed: those with a hit (about 19% of all), similar ones and a draw of the others. Unless noted, the call rests on the fitted dose curve; in most records, active means well fitted curve in the direction sought with a large enough effect; inconclusive means small, poorly fitted or top-dose-only effect, or another doubt; inactive means no such curve, though single readings can be large; an effect the other way counts as inactive or inconclusive.
SMILES,IL1B secr inh,HT1080NT lethal,TDP1 cell CPT,HT1080 IDH1KD tx,DT40 TDP1 no CPT
N/C(=N\OC(=O)Cc1ccccc1)c1ccccc1Cl,-,-,?,-,-
CCOCCCNc1nc(C(F)(F)F)nc2c1nnn2Cc1ccccc1Cl,-,?,18µM,-,15µM
O=C(NCC(c1cccnc1)N1CCc2ccccc21)c1ccc(Cl)cc1 (stereo unspecified),.,.,10µM,.,12µM
O=C(NNS(=O)(=O)c1ccc(Cl)cc1)c1cnn(-c2ccccc2)c1-n1cccc1,-,-,1.5µM,-,2.1µM
COc1cc2c(cc1NC(=O)c1cc(-c3ccncc3)nc3ccc(C)cc13)oc1ccccc12,-,-,23µM,-,?
COc1ccc(Cn2c(=O)[nH]c3cc(C(=O)N4CCN(c5ccccc5)CC4)ccc3c2=O)cc1,-,-,-,-,?
COCCOc1ccc(C(F)(F)F)cc1NC(=O)CN1C(=O)NC(C)(c2ccc3c(c2)OCO3)C1=O (stereo unspecified),-,-,-,-,-
NN=C1c2ccccc2-c2ccc(N)cc21,-,-,?,-,?
Cc1ccc2c(c1)c1cccc3c1n2CCN3CCC(N)=O,-,-,-,-,-
CCOC(=O)c1c(S(=O)(=O)N2CCN(c3cc(Cl)ccc3C)CC2)c(C)n(C)c1C,.,.,?,.,20.6µM
Cc1cc(C)c2oc(C(=O)Nc3ccc(S(=O)(=O)N4CCCC(C)C4)cc3)cc(=O)c2c1 (stereo unspecified),-,-,15µM,-,?
Cn1cc(C(=O)N/N=C/c2ccc3c(c2)OCO3)c2ccccc21,-,21µM,7.3µM,12µM,5.2µM
Cc1cccc(C)c1OCCCCn1c(C2CC(=O)N(c3ccc(F)cc3)C2)nc2ccccc21 (stereo unspecified),.,.,13µM,.,15µM
CC1=C(C(=O)N2CCCC(C(=O)c3cccc4ccccc34)C2)OCCO1 (stereo unspecified),?,-,?,-,16µM
CC(C)C(CCNCc1ccccn1)c1ccc(Cl)cc1 (stereo unspecified),.,-,?,?,13µM
O=C1OC(Nc2nc3ccccc3s2)c2ccccc21 (stereo unspecified),-,-,-,-,-
Nc1nc(-c2ccccc2)c(CCCOc2ccc(NC(=O)CBr)cc2)c(=O)[nH]1,?,-,?,-,?
Cc1ccc(CCNc2ncnc3onc(-c4ccc(F)cc4)c23)cc1,.,.,-,.,-
CC(=O)c1cc(C#N)c(SCC(=O)OC(C)C)nc1C,-,-,?,-,?
CCO[C@H]1OC(C(N)=O)=C[C@@H](C(C)(C)C)[C@@H]1CCCO,-,-,-,-,-
CCc1ccc(NC(=O)c2ccc(CN3CC(=O)N4CCCCC4C3=O)cc2)cc1 (stereo unspecified),.,.,?,.,20.6µM
COc1ccccc1-c1oc2ccccc2c1C#CCCO,-,-,-,-,?
CCCn1nc(NC(=O)c2ccncc2)c2cc3ccccc3nc21,?,-,-,-,?
CC(NC(=O)c1ccco1)C(c1cccs1)N1CCOCC1 (stereo unspecified),-,-,-,-,-
CC(=O)N1CCC[C@@]2(CCN(C(=O)Nc3ccccc3)C2)C1,.,.,-,.,-
SMILES,IL1B secr inh,HT1080NT lethal,TDP1 cell CPT,HT1080 IDH1KD tx,DT40 TDP1 no CPT
CCC1CCCCN1S(=O)(=O)c1ccc(C(=O)Nc2nnc(C3CC3)o2)cc1 (stereo unspecified),-,-,?,?,?
CCOC(=O)c1[nH]c(C)c(C(=O)N2CCc3ccccc32)c1C,-,?,0.82µM,1.03µM,0.92µM
COc1ccccc1-c1cc(C(F)(F)F)nc(S(=O)(=O)CCCC(=O)N2CCOCC2)n1,-118,16µM,2.6µM,16µM,2.3µM
CCN(CC(=O)Nc1cccc(F)c1)CC(=O)Nc1ccc2c(c1)OCCO2,-,-,-,-,-
NC(N)=NN=Cc1ccnc2ccccc12,-104,-,15µM,-,?
Cc1cccc(-c2nc(Cn3c(=O)cc(-c4ccccc4)c4c(C)nn(C)c43)c(C)o2)c1,.,.,-,.,-
CCCN(CCC)C(=O)c1cc2c(=O)[nH]c3ccc(C)cc3c2s1,?,-,?,-,16.4µM
O=C(Cc1c[nH]c2ccccc12)N/N=C/c1ccccc1O,-,-,16.4µM,-,?
COc1ccc2nc(NC(=O)C3CCCN(S(=O)(=O)c4cccc5nonc45)C3)sc2c1 (stereo unspecified),-53,-,?,-,?
CCN(CC)C(=O)Cn1cc(C(=O)C(=O)Nc2ccc3c(c2)OCO3)c2ccccc21,-,-,?,-,?
Cc1nnc(SCC(=O)N2CCC(c3noc4ccc(F)cc34)CC2)s1,-,-,?,-,?
Cc1cc(C)cc(C(=O)n2nc(C)c(S(=O)(=O)N3CCCCCC3)c2C)c1,.,.,-,.,-
CN(Cc1ccccc1C#N)S(=O)(=O)c1cccs1,-,-,-,-,?
Cn1ccnc1/C(=N\NC(=O)c1ccccc1)c1cccc([N+](=O)[O-])c1,-51,-,-,-,?
Cc1ccc(Cl)cc1N1CCN(C(=O)c2cc(S(=O)(=O)N3CCC(C)CC3)cn2C)CC1,.,.,23µM,.,15µM
Cc1ccc2c(c1)c(=O)c(C(=O)c1ccc3c(c1)OCO3)cn2Cc1ccc(Cl)cc1,.,.,?,.,16µM
C=CCn1c(=O)c2ccccc2n2c(SCc3c(C(=O)OCC)oc4ccccc34)nnc12,-,-,?,-,?
COc1ccc(NC(=O)c2ccc(-c3nc(CSc4ccccc4)c(C)o3)cc2)c(OC)c1,.,.,-,.,-
CCCNS(=O)(=O)c1cc2c(cc1Br)CCN2C(=O)CC,-,-,-,-,-
CCN(CC)Cc1c(O)ccc2c1O/C(=C\C=C\c1ccccc1)C2=O,-,?,?,?,18.4µM
CC1=C(C(=O)N(C)C)CC(CC(=O)NC2CCCCC2)C(=O)N1Cc1ccccc1 (stereo unspecified),-,-,-,-,-
Cc1nc2ccc(C(=O)NC(C)(C)C)cn2c1N(C)C(=O)CCc1ccccc1,-,-,-,-,-
CCNc1nc(N2CCCN(C)CC2)nc2cc(OC)c(OC)cc12,.,-,11µM,-,11µM
Cc1[nH][nH]c(=O)c1C(c1ccccc1[N+](=O)[O-])C(C#N)C#N (stereo unspecified),-146,-,?,-,-
COc1ccc(C)cc1NC(=O)N1CCN(c2nnc(C)c3c(C)n(-c4ccccc4)nc23)CC1,.,.,-,.,-
CC(C)C[C@@H]1NC(=O)[C@H](CCCN)NC(=O)[C@H](C(C)C)NC(=O)[C@@H]2CCCN2C(=O)[C@@H](Cc2ccccc2)NC(=O)[C@H](CC(C)C)NC(=O)[C@H](CCCN)NC(=O)[C@H](C(C)C)NC(=O)[C@@H]2CCCN2C(=O)[C@@H](Cc2ccccc2)NC1=O,.,.,0.411µM,.,0.146µM
